Screens deposited in PubChem BioAssay by Broad Institute.
Shown is part of a subset that was picked to be rich in hits.
ROS inducer: raises reactive oxygen species in U2OS cancer cells | ROS induction (% of piperlongumine), % at 10 µM | U2OS ROS induction, H2DCF-DA fluorescence | actives 2% (n = 46,000) | AID 624156; in the data active = ROS induction above about 79%, passing the limit was not always enough;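 also: 0% = DMSO vehicle median and 100% = reference compound median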
An asterisk follows results filed as active.

`C[C@H](CO)N1C[C@H](C)[C@@H](CN(C)Cc2ccc(Oc3ccccc3)cc2)Oc2ccc(NC(=O)Cc3ccccc3)cc2C1=O` gave ROS inducer 138*.
COc1ccc(-c2c(C)nn3c(N4CCC(C)CC4)cc(C)nc23)cc1OC was read as ROS inducer 93*.
For COc1ccc(C#Cc2cnc3c(c2)C(=O)N([C@H](C)CO)C[C@H](C)[C@H](CN(C)C(=O)NC(C)C)O3)cc1OC the results were ROS inducer 5.
`C[C@@H]1[C@H]2[C@H](O[C@@H]3O[C@H](CO)[C@@H](O)[C@H](O)[C@H]3O)OC=C(C(=O)O)[C@H]2C[C@@H]1OC(=O)/C=C/c1ccc(O)cc1` gave ROS inducer 27.
For C[C@@H]1CCCCO[C@@H](CN(C)Cc2ccccc2)[C@@H](C)CN([C@H](C)CO)C(=O)c2cc(NC(=O)c3ccccc3)ccc2O1 the results were ROS inducer 184*.
Screening C[C@H]1CN([C@@H](C)CO)C(=O)c2cccc(NC(=O)C3CC3)c2O[C@@H]1CN(C)C(=O)Nc1cccc2ccccc12 returned ROS inducer -8.
Cc1ccc(OCC(=O)Nc2ccc(Cl)c(-c3nc4ccccc4s3)c2)cc1 was read as ROS inducer -10.
Cc1ccc(S[C@]2(C(=O)NCCCN(C)C)CC(=O)N(C3CCCCC3)[C@@H]2c2ccc(CO)cc2I)cc1 was read as ROS inducer 6.
For COc1cc2c(cc1OC)CN(C(=O)[C@H]1[C@@H]3C(=O)O[C@@H](c4ccccc4)[C@@H](c4ccccc4)N3[C@@H](c3ccccc3OCCO)[C@]13C(=O)Nc1ccc(C#CCNC(N)=O)cc13)CC2 the results were ROS inducer 19.
For C=CCNC(=O)[C@H]1[C@@H]2C(=O)O[C@@H](c3ccccc3)[C@@H](c3ccccc3)N2[C@@H](c2ccc(OCCO)cc2)[C@]12C(=O)N(C(=O)OCCOC)c1ccc(C#Cc3ccc(OC)cc3)cc12 the results were ROS inducer 5.
Screening Cn1c(SCC(=O)Nc2ccc(Br)cc2)nnc1-c1ccccn1 returned ROS inducer -6.
CCCNS(=O)(=O)c1ccc2c(c1)OCC(=O)N2 was read as ROS inducer -5.
C[C@@H]1CN([C@H](C)CO)C(=O)c2cccc(NS(=O)(=O)c3ccc(F)cc3)c2O[C@H]1CN(C)C(=O)Nc1ccc(C(F)(F)F)cc1 was read as ROS inducer 92*.
Screening C=C1C(=O)O[C@@H]2C[C@@]3(C)[C@@H](O)C[C@@H](O)C(=C)[C@@H]3C[C@H]12 returned ROS inducer 32.
COc1cccc(S(=O)(=O)N(C)C[C@@H]2Oc3ncc(C#Cc4ccc(F)cc4)cc3C(=O)N([C@H](C)CO)C[C@@H]2C)c1 was read as ROS inducer 103*.
C[C@H]1CN([C@@H](C)CO)C(=O)c2cccc(N(C)C)c2O[C@H]1CN(C)C(=O)NC1CCCCC1 was read as ROS inducer -9.
Screening C[C@H]1CN([C@@H](C)CO)C(=O)c2cccc(NC(=O)Nc3cccc4ccccc34)c2O[C@@H]1CN(C)S(=O)(=O)c1ccc(F)cc1 returned ROS inducer 151*.
For CC(C)NC(=O)N(C)C[C@H]1Oc2ccc(NC(=O)CCN3CCOCC3)cc2CC(=O)N([C@@H](C)CO)C[C@H]1C the results were ROS inducer 70.
Screening COc1ccc2cc(C(C)C(=O)OCC(=O)N3CCCc4ccccc43)ccc2c1 (stereo not given) returned ROS inducer 12.
`COc1cc(-c2oc3cc(O)c(OC)c(O)c3c(=O)c2OC)ccc1O` gave ROS inducer 10.
Screening C=CCNC(=O)[C@@H]1[C@H]2C(=O)O[C@H](c3ccccc3)[C@H](c3ccccc3)N2[C@H](c2ccccc2OCCO)[C@@]12C(=O)N(C(=O)OCCOC)c1ccc(C#CC3(O)CCCCCC3)cc12 returned ROS inducer 98*.
Screening C[C@@H]1CCCCO[C@H](CN(C)C(=O)Nc2cccc3ccccc23)[C@@H](C)CN([C@H](C)CO)C(=O)c2cc(NS(=O)(=O)c3ccc(F)cc3)ccc2O1 returned ROS inducer 54.
For CS(=O)(=O)N(CC(=O)Nc1ccc(I)cc1)C1CCCCC1 the results were ROS inducer -5.
Screening Cc1cccc(NC2=NS(=O)(=O)c3ccccc3N2)c1 returned ROS inducer -2.
O=C(COc1ccc([N+](=O)[O-])cc1)Nc1ccc2oc(-c3ccc(F)cc3Cl)nc2c1 was read as ROS inducer -4.
`O=C(c1cnn2c(C(F)(F)F)cc(-c3ccccc3)nc12)N1CCCC1` gave ROS inducer 6.
For COc1ccc(CCN2C(=O)[C@@]3(Cc4ccccc42)c2ccccc2C(=O)N(C2CCCCC2)[C@H]3c2ccc(CO)cc2)cc1 the results were ROS inducer 2.
Screening Clc1cccc(/C=N/N2CCN(Cc3ccccc3)CC2)c1Cl returned ROS inducer -11.
For C[C@@H]1CCCCO[C@H](CN(C)C(=O)Nc2cccc3ccccc23)[C@@H](C)CN([C@H](C)CO)C(=O)c2cc(NC(=O)C3CCCCC3)ccc2O1 the results were ROS inducer 22.
Screening CC12C=CC(=O)C=C1CCC1C2=CCC2(C)C1CC[C@@H]2C(=O)CN1CCN(c2cc(N3CCCC3)nc(N3CCCC3)n2)CC1 (stereo not given in full) returned ROS inducer 174*.
`COc1ccc(C(=O)NCc2occc2C(=O)O)cc1` gave ROS inducer -1.
For O=C(O[C@H]1[C@H](Oc2ccccc2COC(=O)C2(O)C=CCCC2=O)O[C@H](CO)[C@@H](O)[C@@H]1O)c1ccccc1 (stereo not given in full) the results were ROS inducer 6.
O=C(O)c1ccc(NS(=O)(=O)c2cc3c4c(cccc4c2)C(=O)NC3=O)cc1 was read as ROS inducer 9.
